Assay outcomes: PubChem, Paczesny and Yang Labs, IUPUI and University of Michigan
ST2 IL33 inh: inhibitors of human ST2 (IL1RL1) binding to IL-33, primary screen, biochemical, AlphaLISA. AlphaLISA ST2-Fc/biotin-IL-33 interaction, 1 h. inhibition, % for hits at 17 µM. 2.3% of 78,000 active; in the data active = inhibition above about 30%
Target sequence (Q01638 whole entry, looked up): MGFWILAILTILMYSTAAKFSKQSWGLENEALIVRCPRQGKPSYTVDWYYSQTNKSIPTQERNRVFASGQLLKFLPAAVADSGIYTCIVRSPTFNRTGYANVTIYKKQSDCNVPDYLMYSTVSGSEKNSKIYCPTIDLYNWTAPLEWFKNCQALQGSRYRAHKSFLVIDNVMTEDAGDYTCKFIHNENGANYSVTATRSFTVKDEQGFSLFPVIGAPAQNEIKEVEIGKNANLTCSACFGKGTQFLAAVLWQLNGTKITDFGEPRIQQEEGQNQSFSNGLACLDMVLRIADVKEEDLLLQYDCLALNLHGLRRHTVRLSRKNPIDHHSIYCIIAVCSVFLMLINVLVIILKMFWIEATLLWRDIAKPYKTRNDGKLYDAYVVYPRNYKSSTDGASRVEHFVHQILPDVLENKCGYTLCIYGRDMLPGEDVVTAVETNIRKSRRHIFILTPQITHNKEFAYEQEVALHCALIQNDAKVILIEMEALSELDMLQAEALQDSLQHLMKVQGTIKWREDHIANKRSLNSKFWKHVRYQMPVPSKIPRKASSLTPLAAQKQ
Active calls of the source: *; i = inactive; ! = not active in a repeat. This excerpt belongs to a sample that is enriched for hits.

SMILES	ST2 IL33 inh
CCc1ccc(S(=O)(=O)N2CCN(c3cc(-c4ccc(OC)cc4)ncn3)CC2)cc1	i
O=c1[nH]c(Nc2cccc(F)c2)nnc1Cc1ccccc1Cl	i
CC1=NN(c2ccc(Cl)c(C(=O)O)c2)C(=O)/C1=C\c1ccc(OCc2ccccc2)cc1	i
CCc1ccc(NS(=O)(=O)c2ccc(OC)c(OC)c2)cc1	i
CCCCOc1ccc(C(=O)Nc2c3c(nn2-c2ccc(OC)cc2)CS(=O)C3)cc1 (stereo not drawn)	i
Clc1ccccc1CNc1ncnc2ccccc12	i
CN(C)c1ccc(NC(=O)CCC(=O)O)cc1	51.0%*
Cc1sc2ncnc(NC3CCCCC3)c2c1C	i
CC(=C\C(=O)O)/C=C(\C)CC(C)CCCCC(OC(=O)C(CO)C(CCCCC(C)C/C(C)=C/C(C)=C/C(=O)O)OC(=O)/C=C(C)/C=C(\C)CC(C)CCCCC(O)C(CO)C(=O)O)C(CO)C(=O)O (stereo not drawn)	i
C=CCn1c(C)csc1=Nc1ccc(S(=O)(=O)Nc2nc(C)cc(C)n2)cc1	i
Cc1cc(C)c2c(=O)cc(C3C(=O)c4ccccc4C3=O)[nH]c2c1	i
CS(=O)(=O)N(CC(=O)O)c1ccccc1F	i
CC(=O)c1ccc(N=Cc2c(C)[nH]n(-c3ccccc3)c2=O)cc1	i
COc1ccc(S(=O)(=O)Cc2ccc(C(=O)NC3CCCCC3C)o2)cc1 (stereo not drawn)	i
COc1cccc(N(C(C)=O)C2=C(NC3CCCCC3)C(=O)c3ccccc3C2=O)c1	38.0%*
Cc1ccc([C@@H]2Nc3ccc(C(=O)O)cc3[C@@H]3C=CC[C@@H]32)cc1	34.0%*
c1cncc(CNc2c3ccccc3nc3ccccc23)c1	i
COc1ccc(OC)c(NC(=O)c2ccccc2Br)c1	i
CSCC[C@@H](C(=O)Nc1cc(F)ccc1F)N1Cc2ccccc2C1=O	i
Cc1ccc(C)c(NS(=O)(=O)c2ccc(NC(=O)c3ccccc3C)cc2)c1	i
O=C(NCC1CCCN(Cc2ccc3c(c2)OCCO3)C1)c1ccco1 (stereo not drawn)	i
CCOc1ccc(-c2nc3cc(N=Cc4cc([N+](=O)[O-])ccc4O)ccc3o2)cc1	i
COc1cc(C(=O)N2CCCN(C)C3(CCN(C)CC3)C2)nc(OC)n1	33.0%*
CC1=NN(c2ccc(Br)cc2)C(=O)/C1=C\c1ccc(-c2cccc([N+](=O)[O-])c2)o1	i
CN(C)CCN(C)Cc1ccc([N+](=O)[O-])cc1	i
SMILES	ST2 IL33 inh
CC1=NN(c2ccc(Cl)c(C(=O)O)c2)C(=O)/C1=C\c1ccc(-c2cccc([N+](=O)[O-])c2)o1	i
O=C(O)c1ccc(O)c(C=Nc2ccc(Br)cc2)c1	i
COc1ccccc1C(=O)Nc1cccc(NC(=O)C2[C@@H]3[C@H]4CC[C@H](C4)[C@H]23)c1 (stereo partly drawn)	i
COc1cc(/C=C2\C(=O)N(c3ccc(Cl)c(C(=O)O)c3)N=C2C)c([N+](=O)[O-])cc1OC	64.0%*
O=[N+]([O-])c1ccc(N2CCCC2)cc1N1CCOCC1	i
COc1ccc(OC)c(C2C(C(=O)Nc3cccc(C)n3)=C(C)NC3=C2C(=O)CC(C)(C)C3)c1 (stereo not drawn)	i
N#CC(C#N)=C1C(Cl)=C(N2CCCCC2)c2ccccc21	82.0%*
Cc1ccc(-c2noc(CCC(=O)NCC3(c4ccccc4)CCCC3)n2)cc1	i
CCCCn1c(=N)n(CCOc2ccc(C)cc2)c2ccccc21	i
NC1(C(=O)N2CCC(C(O)Cc3ccccc3)CC2)CC1 (stereo not drawn)	i
CCOc1ccc(-n2c(C)c(C(=O)O)c3cc(OC)c4ccccc4c32)cc1	i
COc1ccc2cc3cc(C(=O)Nc4cccc(SC)c4)oc3nc2c1	34.0%*!
Cc1ccccc1C1(O)CCN(C(=O)CCc2cn3ccccc3n2)C1 (stereo not drawn)	i
O=C(Nc1c2c(nn1-c1ccccc1)CSC2)c1cccc(Br)c1	i
O=C(NC1CC1)c1cc2n(n1)CCN(c1cc(N3CCCCC3)ncn1)C2	i
CC1CC(=O)Nc2cc([N+](=O)[O-])ccc2N1 (stereo not drawn)	i
Cn1c(=O)c2c(nc(Oc3ccccc3)n2C)n(C)c1=O	i
Nc1ccc2oc(-c3cc(F)c(F)cc3Cl)nc2c1	i
O=S(=O)(Cc1ccccc1)c1ccc(Cl)cc1	i
CC(C)(C)c1ccccc1OCC(O)CN1CCN(Cc2ccc3c(c2)OCO3)CC1 (stereo not drawn)	97.0%*
COc1cc(Br)cc(/C=C2/NC(=O)NC2=O)c1O	i
CC(=O)c1cccc(NC(=O)c2cnc3n(c2=O)CCS3)c1	i
Cc1c(C(=O)N2Cc3cnc(CC(C)C)nc3C2)cnn1-c1ccccn1	i
O=C(NC[C@H]1O[C@@H](CO)[C@@H](O)[C@H]1N1CCCC1)Nc1ccccc1	i
CCCOc1ccc(C2C(C(=O)OC(C)CC)=C(C)NC3=C2C(=O)C(C(=O)OC)C(C)C3)cc1 (stereo not drawn)	i
SMILES	ST2 IL33 inh
Cc1cccc(C2=N/C(=C\c3ccco3)C(=O)O2)c1	47.0%*
CCOCC(=O)Nc1c(C(=O)Nc2cccc(F)c2)oc2ccccc12	i
Cc1ccc(S(=O)(=O)N=C2C=C(Nc3cccc(C)c3)C(=O)c3ccccc32)cc1	84.0%*
COc1ccc(/C=C2\SC(=O)N(c3cccc(C)c3)C2=O)cc1	i
CCOC(=O)c1nn(CCc2scnc2C)c2c1CN(C(=O)c1scc3c1CCCC3)CC2	i
CCNc1ncc(C(=O)NCc2ccc3nsnc3c2)cn1	i
Cc1cccc(OCCOCCOc2ccc(/C=C3\C(=O)NN(c4ccccc4)C3=O)cc2)c1	34.0%*
COc1ccc(C2NC(Cc3ccccc3)(C(=O)O)C3C(=O)N(c4ccc(F)cc4)C(=O)C23)cc1 (stereo not drawn)	i
CC(C)CN1CC(C(=O)NCc2nc(-c3ccccc3)n[nH]2)CC1=O (stereo not drawn)	i
Cc1c(C(=O)NC2CC2)oc2ccc(S(=O)(=O)N3CCOCC3)cc12	i
COc1ccc2c(=O)c(Oc3ccccc3)c(C(F)(F)F)oc2c1OC	i
Cc1ccc(NC(=O)NC[C@H]2O[C@@H](CC(=O)N(C)Cc3ccccc3)[C@H](O)[C@@H]2O)cc1	i
COCCNC(=S)N[C@H]1C[C@H]2C(=O)NC[C@@H](CCC(=O)N3CCN(c4ccccc4)CC3)N2C1	i
C=C(C)CN(CC)Cc1cc(OC)c(OC)c(OC)c1	i
COc1ccc(C2C(C#N)=C(N)OC3=C2C(=O)CC(c2ccccc2)C3)cc1 (stereo not drawn)	i
Cc1cccc(NS(=O)(=O)c2ccc(F)cc2)c1	i
Cc1ccc(-n2ncc3c([N+](=O)[O-])cc([N+](=O)[O-])cc32)cc1	62.0%*
COC(=O)C1=C(NC(=O)c2cccc3ccccc23)CCS1	44.0%*
CCN(CC)C(=O)c1ccc([N+](=O)[O-])o1	i
Cn1c(=O)cc2c3c(c(N4CCCCC4)ccc31)C(=O)c1ccccc1-2	44.0%*
O=C(NC1CCCCCCC1)C1CCCN1S(=O)(=O)c1cccc2nsnc12 (stereo not drawn)	33.0%*
CCC(CC)n1ncc(C)c1NC(=O)c1cc(C)nc(C)n1	i
COc1ccc(-c2csc(=Nc3ccccc3)n2CCCN(C)C)cc1	44.0%*
CCc1ccc(S(=O)(=O)N2CCN(c3nc(C)cc(N(C)C)n3)CC2)cc1	i
CN(C)S(=O)(=O)c1ccc2c(c1)N(CC(=O)NCCc1cnc[nH]1)C(=O)C1CCCCN21 (stereo not drawn)	i
NS(=O)(=O)c1ccc(CNS(=O)(=O)c2ccc([N+](=O)[O-])cc2)cc1	i
CC1=C[C@@H](CNC(=O)Nc2ccccc2)[C@H](C(C)C)C[C@H]1CC(=O)N(C)Cc1cccnc1	i
CCN(CC)CC(O)COc1ccccc1 (stereo not drawn)	i
CS(=O)(=O)c1ccc2nc(NC(=O)/C=C/c3ccc(Cl)cc3)sc2c1	i
O=C(NCCN1CCOCC1)C(=O)Nc1cccc(Cl)c1Cl	i
